In the library only some 7.3% were active in any assay of this set; here they are far more common.
Gal4-VP16 FLuc: VP16 counterscreen qHTS for inhibitors of ROR gamma transcriptional activity | Drosophila S2 Gal4-VP16 UAS-luciferase, luminescence, 20 h | Potency, µM (doses to about 53.6 µM), inactives show at the highest dose activity, negative = inhibition, most hits filed as inhibitors | actives 3.5% (n = 310,000) | AID 2546, 2010;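 further: Gal4-VP16 expression switched on by copper sulfate through the metallothionein promoter; nearly all actives have a fitted effect of over 50% in size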
RORgamma inh: qHTS for inhibitors of ROR gamma transcriptional activity. Nuclear receptor ROR-gamma (Mus musculus), P51450. Drosophila S2 Gal4-RORgamma UAS-luciferase reporter, 20 h. actives 5.4% (n = 310,000). Potency, µM (top dose mostly 53.6 µM), for the others: at the highest dose activity change, negative = inhibition, actives largely listed as inhibitors; further: nearly all actives have a fitted effect of over 60% in size
Target sequence (P51450 whole entry, looked up, the tested form may be a part): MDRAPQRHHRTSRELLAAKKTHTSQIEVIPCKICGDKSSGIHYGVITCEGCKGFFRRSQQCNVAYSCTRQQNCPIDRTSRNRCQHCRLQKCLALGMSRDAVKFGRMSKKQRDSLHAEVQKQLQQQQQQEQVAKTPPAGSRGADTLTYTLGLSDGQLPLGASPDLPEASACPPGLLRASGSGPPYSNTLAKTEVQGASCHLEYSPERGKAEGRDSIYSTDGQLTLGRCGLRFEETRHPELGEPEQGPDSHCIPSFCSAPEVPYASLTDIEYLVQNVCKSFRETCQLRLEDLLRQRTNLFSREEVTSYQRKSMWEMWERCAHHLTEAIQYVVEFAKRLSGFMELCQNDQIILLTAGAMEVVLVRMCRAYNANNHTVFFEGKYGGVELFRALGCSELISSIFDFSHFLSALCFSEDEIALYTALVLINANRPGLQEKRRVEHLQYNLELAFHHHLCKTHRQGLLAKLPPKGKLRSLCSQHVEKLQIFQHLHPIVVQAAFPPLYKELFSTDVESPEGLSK
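Using a luciferase readout, inhibitors were identified by reduced reporter activity in Drosophila cells coexpressing a copper-inducible Gal4–ROR gamma fusion and UAS-driven Photinus luciferase, incubated 20 hr after 700 uM copper sulfate.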
Tau ThT inhib: qHTS for Inhibitors of Tau Fibril Formation, Thioflavin T Binding. recombinant tau K18 P301L, heparin-induced fibrillization, ThT fluorescence. Potency, µM (top dose mostly 57.4 µM), for inactives: at the top dose activity, negative = inhibition, hits mostly inhibitors. actives 2.1% (n = 270,000). AID 1460, 2008. Microtubule-associated protein tau (Homo sapiens), P10636; further: nearly all actives have a fitted effect of over 55% in size
Target sequence (P10636 561-689 P618L limits assumed): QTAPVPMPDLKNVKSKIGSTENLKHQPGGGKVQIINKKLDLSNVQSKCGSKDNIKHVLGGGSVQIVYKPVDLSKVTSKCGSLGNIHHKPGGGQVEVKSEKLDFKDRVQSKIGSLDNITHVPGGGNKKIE
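Tau K18 P301L fragment (15 uM unlabeled plus 0.24 uM Alexa 594-labeled) in 100 mM sodium acetate pH 7 with compound, fibrillization induced by 20 uM heparin for 6 hr at 37 C. Thioflavin T (30 uM) added, fluorescence read after 1 hr (ex 450, em 510 nm).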
Tau fluor counter: Counterscreen qHTS for Inhibitors of Tau Fibril Formation, Fluorescence Polarization. tau K18 P301L Alexa594 fluorescence, heparin fibrillization. actives 0.93% (n = 280,000). Potency, µM (series often up to 57.7 µM), for the others: at the top dose activity change, negative = decrease; further: nearly all actives have a fitted effect of over 55% in size
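Human tau K18 P301L (15 uM unlabeled, 0.24 uM Alexa 594-labeled) in 100 mM sodium acetate pH 7 with 20 uM heparin, 6 hr at 37 C. ThT 30 uM added, 1 hr ambient; Alexa 594 FP and total fluorescence read at 555/632 nm.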
Tau fibril FP: qHTS for Inhibitors of Tau Fibril Formation, Fluorescence Polarization. Microtubule-associated protein tau (Homo sapiens), P10636. K18 P301L tau heparin fibrillization, Alexa594 FP, 6 h. Potency, µM (series often up to 57.7 µM), inactives show at the highest dose activity, negative = inhibition, most hits filed as inhibitors. actives 0.39% (n = 280,000). AID 1468, 2008; further: nearly all actives have a fitted effect of over 55% in size
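Quantitative HTS format: compounds meet 15 uM recombinant K18 P301L tau and Alexa 594-tau tracer in 100 mM sodium acetate pH 7; 20 uM heparin triggers fibrillization at 37 C over 6 hr; FP gives the signal.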
* marks the source's active call; other numbers are inactive results; [ ] = remark or other dose. The call rests on the fitted dose curve; in most records, active means well fitted curve in the direction sought with a large enough effect; inconclusive means small, poorly fitted or top-dose-only effect, or another doubt; inactive means no such curve, though single readings can be large; an effect the other way counts as inactive or inconclusive. On the % scale 0 is the no-effect control and ±100 the full control effect; potency means the concentration at half of the fitted maximal effect.

What do the screens show for `Cc1ccc(/C=N/Nc2ccc(C(=O)O)cc2)o1`?
Gal4-VP16 FLuc: 0.4µM*; RORgamma inh: 0.32µM*; Tau ThT inhib: inconclusive; Tau fluor counter: -9%; Tau fibril FP: -2%

Results for C=CC[C@@H]1C=C[C@@H](O/N=C\[C@@H](OC)[C@H](C)/C=C\CC(=O)OC)[C@@H](CO)O1 ?
Gal4-VP16 FLuc: 2%[10 µM]; RORgamma inh: 1%[10 µM]; Tau ThT inhib: 3%[11.5 µM]; Tau fluor counter: 1%[11.6 µM]; Tau fibril FP: -1%[11.6 µM]

Results for Cc1cc(C(=O)N/N=C/c2ccc(N(C)C)o2)cs1 ?
Gal4-VP16 FLuc: 6.3µM*; RORgamma inh: 13µM*

What do the screens show for `Cc1ccc(S(=O)(=O)NCC(=O)N2CCN(c3ccc(F)cc3)CC2)cc1`?
Gal4-VP16 FLuc: 6%; RORgamma inh: 2%

Results for O=C1N=c2ccccc2=C1c1c(O)n(-c2cccc(F)c2)[nH]c1=O ?
Gal4-VP16 FLuc: -13%; RORgamma inh: 5%; Tau ThT inhib: 14µM*; Tau fluor counter: -25%; Tau fibril FP: inconclusive

How did CC(C)C(C)/C=C/C(C)C1CCC2C3=CCC4CC(=O)CC[C@@]4(C)C3CC[C@]21C (some centres not stated) do in these assays?
Gal4-VP16 FLuc: -1%; RORgamma inh: -1%; Tau ThT inhib: -14%; Tau fluor counter: -7%; Tau fibril FP: -6%

Results for CCN=C1NN=C(c2cc(C)n(Cc3ccco3)c2C)CS1 ?
Gal4-VP16 FLuc: inconclusive; RORgamma inh: 0.28µM*; Tau ThT inhib: inconclusive; Tau fluor counter: -15%; Tau fibril FP: -1%

Results for O=S(=O)(Nc1ccc(O)c(Sc2nc3ccccc3s2)c1)c1ccc(F)cc1 ?
Gal4-VP16 FLuc: inconclusive; RORgamma inh: 88%; Tau ThT inhib: -15%; Tau fluor counter: inconclusive; Tau fibril FP: 8%

Results for Cc1n[nH]c(=O)nc1N/N=C/c1ccc(O)c([N+](=O)[O-])c1 ?
Gal4-VP16 FLuc: inconclusive; RORgamma inh: 11µM*; Tau ThT inhib: inconclusive; Tau fluor counter: -5%; Tau fibril FP: 9%

What do the screens show for `CCNc1ncc2nc(C)c(=O)n(C[C@H]3CCCO3)c2n1`?
Gal4-VP16 FLuc: -3%; RORgamma inh: -10%

Results for O=C(NCC(c1cccs1)S(=O)(=O)c1cccs1)c1ccc(C(F)(F)F)cc1 (configuration not stated) ?
Tau ThT inhib: 1%; Tau fluor counter: -23%; Tau fibril FP: -6%

What do the screens show for `CN(CC1COc2ccccc2O1)C(=S)NC1CCCCC1` (configuration not stated)?
Gal4-VP16 FLuc: inconclusive; RORgamma inh: 13µM*; Tau ThT inhib: -20%; Tau fluor counter: -29%; Tau fibril FP: 8%

How did O=Cc1[nH]c2ccccc2c1N(C(=O)CCl)c1ccc([N+](=O)[O-])cc1 do in these assays?
Gal4-VP16 FLuc: -9%; RORgamma inh: 36%; Tau ThT inhib: 16µM*; Tau fluor counter: inconclusive; Tau fibril FP: inconclusive

Results for CCOC(=O)O[C@]1(C(=O)OCCl)CC[C@@H]2[C@H]3CCC4=CC(=O)C=C[C@]4(C)[C@@H]3[C@@H](O)C[C@@]21C ?
Gal4-VP16 FLuc: -4%; RORgamma inh: -1%[10 µM]

Results for NS(=O)(=O)c1cc2c(cc1Cl)N[C@H](Cc1ccccc1)NS2(=O)=O ?
Gal4-VP16 FLuc: 0%; RORgamma inh: 4%[10 µM]

What do the screens show for `CC(=O)Nc1ccc(NC(=S)NC(=O)C2CCCC2)cc1`?
Gal4-VP16 FLuc: 0%; RORgamma inh: 15%

What do the screens show for `Cc1ccc(NCC(=O)N/N=C/c2ccc(-c3cccc(C(F)(F)F)c3)o2)cc1`?
Gal4-VP16 FLuc: inconclusive; RORgamma inh: inconclusive; Tau ThT inhib: inconclusive; Tau fluor counter: inconclusive; Tau fibril FP: 0%

Results for Cc1ccccc1NC(=O)c1sc2nc(-c3ccncc3)ccc2c1N ?
Tau ThT inhib: 5µM*; Tau fluor counter: 10µM*[quencher]; Tau fibril FP: 13%

What do the screens show for `CCOc1cc(C2CC(=O)N3CN(C4CCCCC4)CSC3=C2C#N)ccc1O` (configuration not stated)?
Gal4-VP16 FLuc: -1%; RORgamma inh: 13%; Tau ThT inhib: 14µM*; Tau fluor counter: -26%; Tau fibril FP: inconclusive

What do the screens show for `O=C(N/N=C/c1ccc(N2CCOCC2)o1)c1cccc(F)c1`?
Gal4-VP16 FLuc: 13µM*; RORgamma inh: 11µM*; Tau ThT inhib: inconclusive; Tau fluor counter: -9%; Tau fibril FP: -9%

Results for COc1cc(C(=O)Oc2c(CN3CCOCC3)cc(Cl)c3cccnc23)cc(OC)c1OC ?
Gal4-VP16 FLuc: 2.5µM*; RORgamma inh: 4.5µM*; Tau ThT inhib: inconclusive; Tau fluor counter: -23%; Tau fibril FP: 0%

What do the screens show for `Cc1ccc(NC(=S)NCCO)c(C)c1`?
Gal4-VP16 FLuc: 4%; RORgamma inh: -43%; Tau ThT inhib: -12%; Tau fluor counter: -4%; Tau fibril FP: -6%

How did Cc1nn2c(=O)cc(COC(=O)c3ccc(NC(=O)CCc4ccccc4)cc3)nc2s1 do in these assays?
Tau ThT inhib: 1%; Tau fluor counter: 5%; Tau fibril FP: 1%

How did O=C(CC(C(=O)O)c1ccc(Cl)cc1Cl)c1ccc(Cl)cc1 (configuration not stated) do in these assays?
Gal4-VP16 FLuc: -4%; RORgamma inh: -9%

What do the screens show for `CCN1CCN(c2cc(N3CCc4ccccc4C3)c(F)cc2[N+](=O)[O-])CC1`?
Gal4-VP16 FLuc: 1%; RORgamma inh: -42%; Tau ThT inhib: 14µM*; Tau fluor counter: -22%; Tau fibril FP: 6%

Results for Cc1cc(Cl)c(OCCCn2ccnc2)c(Br)c1 ?
Gal4-VP16 FLuc: inconclusive; RORgamma inh: 18µM*; Tau ThT inhib: -8%; Tau fluor counter: -1%; Tau fibril FP: 2%

How did COc1ccc(-c2cc3nc4n(c(=O)c3s2)CCCCC4)cc1 do in these assays?
Gal4-VP16 FLuc: -18%; RORgamma inh: -11%; Tau ThT inhib: -6%; Tau fluor counter: -6%; Tau fibril FP: -5%

What do the screens show for `CCN(CC)c1ccc(NC(=O)C(NS(=O)(=O)c2cccs2)C(C)C)c(C)c1` (configuration not stated)?
Tau ThT inhib: inconclusive; Tau fluor counter: -23%; Tau fibril FP: 7%

Results for CC1CCCCN1S(=O)(=O)c1ccc(C(=O)N2CCOCC2)cc1 (configuration not stated) ?
Gal4-VP16 FLuc: -6%; RORgamma inh: 20%

Bioassay records: PubChem BioAssay, National Center for Advancing Translational Sciences (NCATS)
